Calls of active or inactive are those of the source. How the source made its calls: active means hit-call score of the fitted dose curve at least 0.9, where 1 is the maximum; inactive means score below 0.9.

A word on the AC50: it is the concentration at which the activity in the assay is half-maximal.

Read-out in assay [1]: Monokine induced gamma interferon (MIG), CXCL9 (gene 4283)
Put plainly: BSK_3C_MIG: BioMAP Diversity Plus: 3C Assay for Monokine induced gamma interferon (MIG) Biomarker Activity (AID 2283021). To be noted: primary human endothelial cells (HUVEC); actives raise or lower the signal. The essentials:
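Endothelial primary cells (human umbilical vein) are dosed with test chemical in the 3C system. MIG levels are measured by ELISA at 24 h and fitted in both directions relative to DMSO.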

The nature of assay [2]: BSK_3C_SRB: Viability Assessment in the BioMAP Diversity Plus: 3C Assay (AID 2283023).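 Further: fitted both ways against DMSO so a hit may be signal rise or drop.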 Particulars: primary human endothelial cells (HUVEC). The essentials:
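Overt cytotoxicity is gauged in parallel confluent HUVEC cultures by SRB total-protein staining at the time of biomarker measurement, 24 h after dosing. Gain or loss of signal is fitted versus DMSO.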

Read-out in assay [3]: Matrix Metallopeptidase 1 (MMP1), MMP1 (gene 4312)
Kind of assay: BSK_BE3C_MMP1: BioMAP Diversity Plus: BE3C Assay for Matrix Metallopeptidase 1 (MMP1) Biomarker Activity (AID 2283024). To be noted: primary human bronchial epithelial cells; actives raise or lower the signal. The gist of the method:
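MMP1 signal, measured by ELISA after a 24 h chemical exposure of human primary bronchial epithelial cells, is analysed with bidirectional fitting using DMSO as negative control.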

A short description of assay [4]: BSK_3C_Vis: BioMAP Diversity Plus: 3C Assay for Morphology Visualization (AID 2283025).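 Further: fitted both ways so gain or loss versus DMSO counts.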 To be noted: primary human endothelial cells (HUVEC). The gist of the method:
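Morphology read by light microscopy serves as a background control for the multiplexed 3C assay in human umbilical vein endothelial cells, taken 24 h after dosing, with DMSO as the negative control and bidirectional curve fitting.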

Read-out in assay [5]: Pselectin, SELP (gene 6403)
Put plainly: BSK_4H_Pselectin: BioMAP Diversity Plus: 4H Assay for Pselectin Biomarker Activity (AID 2283026). Particulars: primary human endothelial cells (HUVEC); actives raise or lower the signal. The gist of the method:
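Endothelial primary cells (human umbilical vein) are dosed, incubated 24 h, and assayed for surface P-selectin by ELISA; responses in either direction are fitted relative to the DMSO negative control.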

A short description of assay [6]: BSK_4H_SRB: Viability Assessment in the BioMAP Diversity Plus: 4H Assay (AID 2283027).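 Further: cells exposed to compound for 24 h before staining.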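 On AC50: curves fitted both ways versus DMSO so AC50 may be loss or gain.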 To be noted: primary human endothelial cells (HUVEC). The gist of the method:
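HUVEC, 24 h post-dose; 10% TCA fix, 0.1% SRB stain, A560 nm. Total protein = overt cytotoxicity, parallel to biomarker read. Bidirectional fit vs DMSO baseline.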

Assay [7] can be described thus: BSK_BE3C_SRB: Viability Assessment in the BioMAP Diversity Plus: BE3C Assay (AID 2283028).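 On AC50: fitted both ways so AC50 may mark signal gain or loss versus DMSO.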 To be noted: primary human bronchial epithelial cells. The gist of the method: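 SRB total-protein staining (0.1%, after TCA fixation) of chemically dosed human bronchial epithelial primary cells at 24 h; DMSO serves as the negative control for bidirectional curve fitting.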

Read-out in assay [8]: Thrombomodulin, THBD (gene 7056)
Kind of assay: BSK_3C_Thrombomodulin: BioMAP Diversity Plus: 3C Assay for Thrombomodulin Biomarker Activity (AID 2283029). Particulars: primary human endothelial cells (HUVEC); actives raise or lower the signal. The essentials: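 Endothelial cells from umbilical vein are dosed with test chemical and incubated 24 h. Thrombomodulin is then quantified by ELISA, with DMSO serving as negative control and activity baseline.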

Read-out in assay [9]: Urokinase-type plasminogen activator receptor (uPAR), PLAUR (gene 5329)
Put plainly: BSK_4H_uPAR: BioMAP Diversity Plus: 4H Assay for Urokinase-type plasminogen activator receptor (uPAR) Biomarker Activity (AID 2283030). To be noted: primary human endothelial cells (HUVEC); actives raise or lower the signal. The gist of the method: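 Endpoint derived via bidirectional curve fitting against DMSO baseline; readout was ELISA detection of uPAR on umbilical vein endothelial cells at 24 h post-treatment, with SRB-stained parallel cultures assessing cytotoxicity.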

Read-out in assay [10]: Vascular endothelial growth factor receptor 2 (Homo sapiens) (UniProt P35968)
Kind of assay: BSK_4H_VEGFRII: BioMAP Diversity Plus: 4H Assay for Vascular endothelial growth factor receptor 2 (VEGFR2) Biomarker Activity (AID 2283031). Particulars: primary human endothelial cells (HUVEC); actives raise or lower the signal. The essentials:
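In this multiplexed HUVEC system, biomarker ELISA was performed after 24 h chemical exposure. Parallel SRB staining (TCA fixation, 560 nm) tracked cytotoxicity; DMSO served as baseline.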

Read-out in assay [11]: Human Leukocyte Antigen - DR isotype (HLADR), HLA-DRA (gene 3122)
Put plainly: BSK_BE3C_HLADR: BioMAP Diversity Plus: BE3C Assay for Human Leukocyte Antigen - DR isotype (HLADR) Biomarker Activity (AID 2283032). Particulars: primary human bronchial epithelial cells; actives raise or lower the signal. The gist of the method:
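Chemicals are dosed onto BE3C bronchial epithelial cultures of human origin and left 24 h. HLA-DR is then measured by ELISA, and the endpoint is fitted in both directions using DMSO as the activity baseline.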

Read-out in assay [12]: Vascular cell adhesion molecule 1 (VCAM1), VCAM1 (gene 7412)
Kind of assay: BSK_4H_VCAM1: BioMAP Diversity Plus: 4H Assay for Vascular cell adhesion molecule 1 (VCAM1) Biomarker Activity (AID 2283033).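 On outcome: cell-surface VCAM-1 protein measured by ELISA.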 Particulars: primary human endothelial cells (HUVEC); actives raise or lower the signal. The essentials:
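Chemicals are added to primary human umbilical vein endothelial cells. After 24 h, VCAM-1 levels are measured by ELISA. Values come from bidirectional fitting referenced to DMSO.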

Read-out in assay [13]: Interferon-gamma inducible Protein 10 (IP10), CXCL10 (gene 3627)
Kind of assay: BSK_BE3C_IP10: BioMAP Diversity Plus: BE3C Assay for Interferon-gamma inducible Protein 10 (IP10) Biomarker Activity (AID 2283034). Particulars: primary human bronchial epithelial cells; actives raise or lower the signal. The gist of the method:
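IP-10 quantified by ELISA serves as the endpoint. Cells: primary human bronchial epithelium, read 24 h after compound addition. Activity is derived by bidirectional fitting with DMSO as negative control.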

Read-out in assay [14]: Monokine induced gamma interferon (MIG), CXCL9 (gene 4283)
Put plainly: BSK_BE3C_MIG: BioMAP Diversity Plus: BE3C Assay for Monokine induced gamma interferon (MIG) Biomarker Activity (AID 2283035).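 Further: MIG protein measured by ELISA in BE3C cultures after 24 h of dosing.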 To be noted: primary human bronchial epithelial cells; actives raise or lower the signal. The essentials:
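Dose cells (human primary bronchial epithelial), incubate 24 h, quantify MIG by ELISA, then fit concentration–response in both directions relative to DMSO control.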

Read-out in assay [15]: Transforming growth factor beta 1 (TGFb1), TGFB1 (gene 7040)
Put plainly: BSK_BE3C_TGFb1: BioMAP Diversity Plus: BE3C Assay for Transforming growth factor beta 1 (TGFb1) Biomarker Activity (AID 2283036;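 on outcome: TGF-b1 protein level measured by ELISA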). To be noted: primary human bronchial epithelial cells; actives raise or lower the signal. The gist of the method:
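Bronchial epithelial primary cells are treated with test chemical, then TGF-b1 is quantified by ELISA after 24 hours. Values derive from bidirectional fitting against DMSO, with cytotoxicity checked by SRB staining in parallel cultures.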

Read-out in assay [16]: Plasminogen activator inhibitor-1 (PAI1), SERPINE1 (gene 5054)
Kind of assay: BSK_BE3C_PAI1: BioMAP Diversity Plus: BE3C Assay for Plasminogen activator inhibitor-1 (PAI1) Biomarker Activity (AID 2283037). Particulars: primary human bronchial epithelial cells; actives raise or lower the signal. The gist of the method: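 Values derive from bidirectional fitting against DMSO baseline of PAI-1 levels, measured by ELISA in human bronchial epithelial cells 24 h after compound addition.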

Read-out in assay [17]: urokinase plasminogen activator (uPA), PLAU (gene 5328)
Kind of assay: BSK_BE3C_uPA: BioMAP Diversity Plus: BE3C Assay for urokinase plasminogen activator (uPA) Biomarker Activity (AID 2283038).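 Further: uPA protein level quantified by ELISA in cell cultures; uPA read one day after compound addition.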 To be noted: primary human bronchial epithelial cells; actives raise or lower the signal. The gist of the method: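 Using confluent primary human lung bronchial epithelial cultures, we dosed chemicals, waited 24 h, then ran a uPA ELISA, fitting bidirectionally against DMSO.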

Read-out in assay [18]: Urokinase-type plasminogen activator receptor (uPAR), PLAUR (gene 5329)
Kind of assay: BSK_BE3C_uPAR: BioMAP Diversity Plus: BE3C Assay for Urokinase-type plasminogen activator receptor (uPAR) Biomarker Activity (AID 2283039).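 On outcome: uPAR protein level measured by ELISA on the cells; cells exposed to compound for one day before measurement.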 To be noted: primary human bronchial epithelial cells; actives raise or lower the signal. The essentials: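 Steps: dose human primary bronchial epithelial cells, incubate 24 h, measure uPAR by ELISA, then fit gain- or loss-of-signal response bidirectionally relative to DMSO.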

Read-out in assay [19]: Interleukin-6 (IL6), IL6 (gene 3569)
Put plainly: BSK_CASM3C_IL6: BioMAP Diversity Plus: CASM3C Assay for Interleukin-6 (IL6) Biomarker Activity for (AID 2283040). Particulars: primary human coronary artery smooth muscle cells; actives raise or lower the signal.

For the molecule `Cc1nc(N(C)C)nc(OC(=O)N(C)C)c1C`, the result in assay [1], in assay [2], in assay [3], in assay [4], in assay [5] and in [6] was inactive. Further, the result in assay [7], in [8], in [9], in assay [10], in assay [11] and in assay [12] was inactive. The outcome in [13], in assay [14], in assay [15], in [16], in assay [17] and in [18] was inactive. For the same molecule, the outcome in assay [19] was inactive.

For `CC(C)NC(=O)N1CC(=O)N(c2cc(Cl)cc(Cl)c2)C1=O`, the outcome in assay [1], in [2], in [3], in assay [4], in [5] and in assay [6] was inactive. Further, the outcome in [7], in assay [8], in assay [10], in assay [11], in assay [12] and in [13] was inactive. In addition, the result in [14], in assay [15], in assay [16], in assay [17], in assay [18] and in assay [19] was inactive. In addition, in assay [9], the concentration at half-maximal activity (AC50) was 23.1 µM (active).

Take `Cc1cnc(C2=NC(C)(C(C)C)C(=O)N2)c(C(=O)O)c1` (stereo not drawn): the result in [1], in assay [2], in [3], in assay [4], in [5] and in assay [6] was inactive. The outcome in [7], in assay [8], in [9], in [10], in [11] and in assay [12] was inactive. The result in assay [13], in assay [14], in assay [16], in [17], in assay [18] and in assay [19] was inactive. For the same molecule, in assay [15], the AC50 was 4.93 µM (active).

Take `COC(=O)c1c(C(F)F)nc(C(F)(F)F)c(C2=NCCS2)c1CC(C)C`: the result in assay [1], in assay [3], in assay [4], in [5], in [7] and in [8] was inactive. Moreover, the outcome in assay [10], in [14], in assay [15], in assay [17], in assay [18] and in assay [19] was inactive. The AC50 in assay [2] is 33.3 µM (active); in assay [6], 36.5 µM (active); in assay [9] it was 33.9 µM (active); in [11], 3.97 µM (active); in assay [12] it was 20 µM (active); in assay [13] it was 17.7 µM (active). Also, the AC50 in assay [16] is 3.97 µM (active).

In the case of `CC(C)Oc1cccc(NC(=O)c2ccccc2C(F)(F)F)c1`, the outcome in assay [1], in [3], in assay [4], in assay [5], in assay [6] and in [7] was inactive. In addition, the outcome in assay [8], in [9], in assay [10], in [11], in [12] and in assay [13] was inactive. In addition, the outcome in [14], in assay [15], in [16], in [17], in assay [18] and in assay [19] was inactive. Besides, the AC50 in assay [2] is 11.6 µM (active).

Regarding `CN=C=S`, the outcome in assay [1], in [2], in [3], in assay [4], in assay [5] and in assay [6] was inactive. For the same molecule, the result in [7], in assay [8], in assay [9], in assay [10], in [11] and in assay [12] was inactive. In addition, the result in [13], in assay [14], in assay [15], in assay [16], in [17] and in assay [18] was inactive. For the same molecule, the result in [19] was inactive.

Turning to `CCOP(=O)(OCC)Oc1nc(Cl)c(Cl)cc1Cl`, the outcome in assay [1], in [3], in assay [8], in assay [10], in assay [11] and in [14] was inactive. In addition, the result in [15], in assay [16], in [17] and in assay [19] was inactive. The AC50 is 28.8 µM (active) in assay [2]; 16.3 µM (active) in [4]; 18.5 µM (active) in assay [5]; 12.4 µM (active) in [6]; 4.23 µM (active) in assay [7]; 12 µM (active) in [9]. Further, the AC50 in assay [12] is 26.7 µM (active); in [13] it was 23.9 µM (active); in [18] it was 9.84 µM (active).
